Laboratory results as given in the supplement of paper PMC10849652.
About 7,900 targets were measured; listed, in parts, are those with a hit and a random draw of the rest. About 0.6% of all pairs of compound and target were hits. Values without a mark were called inactive.

Tests used:
Assay in all cases: log2 fold change, soluble protein after heating vs DMSO (PISA); higher = thermal stabilisation; K562 cells, 10 uM, 30 min; active = over 0.2 and 3.5 SD of the protein, either way, in both replicates (recomputed)
saracatinib = compound: CN1CCN(CCOc2cc(OC3CCOCC3)c3c(Nc4c(Cl)ccc5c4OCO5)ncnc3c2)CC1 [saracatinib]
In short: (§1)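 K562 cells at 2×10^6 cells/mL were treated for 30 min with 10 μM compound, and aliquots were heated for 3 min over 48°C-58°C before pooling. Extraction used PBS with 0.5% NP-40 at 4°C, and soluble protein was the supernatant after 21,000xg for 90 min, measured by TMTpro 16plex LC-MS/MS with channel sums equalised. Thermal stability values, relative to control samples and from duplicates, are log2 fold changes.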

sotrastaurin = compound: CN1CCN(c2nc(C3=C(c4c[nH]c5ccccc45)C(=O)NC3=O)c3ccccc3n2)CC1 [sotrastaurin]
In short: as §1

alvocidib = compound: CN1CC[C@H](c2c(O)cc(O)c3c(=O)cc(-c4ccccc4Cl)oc23)[C@H](O)C1 [alvocidib]
In short: as §1

Tubastatin A = compound: CN1CCc2c(c3ccccc3n2Cc2ccc(C(=O)NO)cc2)C1 [Tubastatin A]
In short: as §1

[1] = compound: CNC(=O)C1=CC=CC=C1NC2=NC(=NC=C2Cl)NC3=C(C=C(C=C3)N4CCOCC4)OC
In short: as §1

defactinib = compound: CNC(=O)c1ccc(Nc2ncc(C(F)(F)F)c(NCc3nccnc3N(C)S(C)(=O)=O)n2)cc1 [defactinib]
In short: as §1

rucaparib = compound: CNCc1ccc(-c2[nH]c3cc(F)cc4c3c2CCNC4=O)cc1 [rucaparib]
In short: as §1

[2] = compound: CNc1nc(-c2ccc3c(N)n[nH]c3c2)cc(N2C[C@@H](C(=O)NC3CCCCC3)CC[C@H]2C)n1
In short: as §1

encorafenib = compound: COC(=O)N[C@@H](C)CNc1nccc(-c2cn(C(C)C)nc2-c2cc(Cl)cc(NS(C)(=O)=O)c2F)n1 [encorafenib]
In short: as §1

[3] = compound: COC(=O)[C@H](CCSC)NC(=O)C1=C(C=C(C=C1)NC[C@H](CS)N)C2=CC=CC=C2
In short: as §1

[4] = compound: COC1=CC=C(C=C1)CN2C=CC3=C2C=C(C=C3)C(=O)NO
In short: as §1

filanesib = compound: CON(C)C(=O)N1N=C(c2cc(F)ccc2F)S[C@@]1(CCCN)c1ccccc1 [filanesib]
In short: as §1

zotarolimus = compound: CO[C@H]1C[C@@H]2CC[C@@H](C)[C@@](O)(O2)C(=O)C(=O)N2CCCC[C@H]2C(=O)O[C@H]([C@H](C)C[C@@H]2CC[C@H](n3cnnn3)[C@H](OC)C2)CC(=O)[C@H](C)/C=C(\C)[C@@H](O)[C@@H](OC)C(=O)[C@H](C)C[C@H](C)/C=C/C=C/C=C/1C [zotarolimus]
In short: as §1

idasanutlin = compound: COc1cc(C(=O)O)ccc1NC(=O)[C@@H]1N[C@@H](CC(C)(C)C)[C@](C#N)(c2ccc(Cl)cc2F)[C@H]1c1cccc(Cl)c1F [idasanutlin]
In short: as §1

alisertib = compound: COc1cc(Nc2ncc3c(n2)-c2ccc(Cl)cc2C(c2c(F)cccc2OC)=NC3)ccc1C(=O)O [alisertib]
In short: as §1

[5] = compound: COc1cc2nc(-c3cc(F)ccc3O)nc(N[C@@H]3CNC[C@H]3C(C)(C)O)c2cc1OC
In short: as §1

gefitinib = compound: COc1cc2ncnc(Nc3ccc(F)c(Cl)c3)c2cc1OCCCN1CCOCC1 [gefitinib]
In short: as §1

[6] = compound: COc1cccc2cc(-c3nc([C@H]4CC[C@H](C(=O)O)CC4)n4ncnc(N)c34)[nH]c12
In short: as §1

lapatinib = compound: CS(=O)(=O)CCNCc1ccc(-c2ccc3ncnc(Nc4ccc(OCc5cccc(F)c5)c(Cl)c4)c3c2)o1 [lapatinib]
In short: as §1

pictilisib = compound: CS(=O)(=O)N1CCN(Cc2cc3nc(-c4cccc5[nH]ncc45)nc(N4CCOCC4)c3s2)CC1 [pictilisib]
In short: as §1

Sequence of UniProt P09874 (P09874 whole entry, looked up): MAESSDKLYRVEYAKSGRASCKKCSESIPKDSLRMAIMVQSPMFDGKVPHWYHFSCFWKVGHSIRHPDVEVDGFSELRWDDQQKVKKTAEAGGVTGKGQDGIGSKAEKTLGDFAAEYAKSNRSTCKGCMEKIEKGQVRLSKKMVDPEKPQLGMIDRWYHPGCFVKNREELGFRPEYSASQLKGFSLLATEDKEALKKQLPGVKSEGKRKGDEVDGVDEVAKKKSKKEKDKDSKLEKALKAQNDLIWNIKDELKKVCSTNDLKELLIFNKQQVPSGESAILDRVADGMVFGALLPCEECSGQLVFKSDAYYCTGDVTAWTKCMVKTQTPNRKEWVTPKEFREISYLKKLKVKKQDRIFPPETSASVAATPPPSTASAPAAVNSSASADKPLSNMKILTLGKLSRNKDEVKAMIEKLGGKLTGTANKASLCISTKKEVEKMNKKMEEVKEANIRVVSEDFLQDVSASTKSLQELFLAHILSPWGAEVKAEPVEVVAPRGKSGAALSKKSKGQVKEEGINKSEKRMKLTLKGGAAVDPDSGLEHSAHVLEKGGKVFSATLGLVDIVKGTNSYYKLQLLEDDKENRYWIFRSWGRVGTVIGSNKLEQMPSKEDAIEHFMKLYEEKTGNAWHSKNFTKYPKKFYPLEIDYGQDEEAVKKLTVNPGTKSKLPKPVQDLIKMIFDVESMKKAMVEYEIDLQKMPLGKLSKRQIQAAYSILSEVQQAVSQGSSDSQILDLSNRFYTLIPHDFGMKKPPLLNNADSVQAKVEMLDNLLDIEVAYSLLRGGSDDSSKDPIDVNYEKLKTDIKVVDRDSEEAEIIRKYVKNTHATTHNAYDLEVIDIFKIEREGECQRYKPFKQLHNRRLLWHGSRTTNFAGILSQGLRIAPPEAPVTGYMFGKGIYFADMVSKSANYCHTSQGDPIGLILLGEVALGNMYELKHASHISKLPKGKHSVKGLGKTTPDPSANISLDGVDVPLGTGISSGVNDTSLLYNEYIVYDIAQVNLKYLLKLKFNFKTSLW
Sequence of UniProt Q8WXF1 (Q8WXF1 whole entry, looked up): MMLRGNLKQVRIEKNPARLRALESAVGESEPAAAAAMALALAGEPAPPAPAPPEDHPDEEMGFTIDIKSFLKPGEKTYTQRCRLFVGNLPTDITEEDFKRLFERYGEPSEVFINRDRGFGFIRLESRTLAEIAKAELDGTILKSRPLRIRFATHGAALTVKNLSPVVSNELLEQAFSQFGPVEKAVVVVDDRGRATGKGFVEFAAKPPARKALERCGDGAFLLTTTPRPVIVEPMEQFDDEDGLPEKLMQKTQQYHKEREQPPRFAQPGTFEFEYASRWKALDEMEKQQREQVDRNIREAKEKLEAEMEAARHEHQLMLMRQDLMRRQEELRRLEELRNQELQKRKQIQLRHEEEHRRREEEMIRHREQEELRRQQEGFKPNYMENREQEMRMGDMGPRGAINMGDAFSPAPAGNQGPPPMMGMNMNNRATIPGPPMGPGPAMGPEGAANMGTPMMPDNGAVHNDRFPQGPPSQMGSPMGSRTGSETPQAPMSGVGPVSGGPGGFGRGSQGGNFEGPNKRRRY
Sequence of UniProt Q15004 (Q15004 whole entry, looked up): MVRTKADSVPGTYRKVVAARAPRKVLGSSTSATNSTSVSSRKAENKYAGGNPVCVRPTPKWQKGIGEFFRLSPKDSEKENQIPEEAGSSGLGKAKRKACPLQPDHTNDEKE
Sequence of UniProt Q6L8Q7 (Q6L8Q7 whole entry, looked up): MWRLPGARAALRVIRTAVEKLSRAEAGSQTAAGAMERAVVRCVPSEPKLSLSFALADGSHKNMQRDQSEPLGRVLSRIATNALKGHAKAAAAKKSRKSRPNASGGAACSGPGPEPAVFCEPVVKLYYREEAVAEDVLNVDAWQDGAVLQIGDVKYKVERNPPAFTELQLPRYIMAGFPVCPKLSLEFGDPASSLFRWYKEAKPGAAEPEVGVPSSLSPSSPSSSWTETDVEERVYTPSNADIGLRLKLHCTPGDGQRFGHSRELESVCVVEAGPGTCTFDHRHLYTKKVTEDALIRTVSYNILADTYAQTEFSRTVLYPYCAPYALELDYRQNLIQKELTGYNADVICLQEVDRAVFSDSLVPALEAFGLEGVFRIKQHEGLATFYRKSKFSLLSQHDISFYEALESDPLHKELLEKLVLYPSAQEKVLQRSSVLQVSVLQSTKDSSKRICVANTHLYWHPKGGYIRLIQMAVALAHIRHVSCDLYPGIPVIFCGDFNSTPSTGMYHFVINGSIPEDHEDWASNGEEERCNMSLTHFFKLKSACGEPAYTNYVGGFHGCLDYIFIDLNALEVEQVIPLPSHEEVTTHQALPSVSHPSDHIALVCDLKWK
Sequence of UniProt Q9UBV8 (Q9UBV8 whole entry, looked up): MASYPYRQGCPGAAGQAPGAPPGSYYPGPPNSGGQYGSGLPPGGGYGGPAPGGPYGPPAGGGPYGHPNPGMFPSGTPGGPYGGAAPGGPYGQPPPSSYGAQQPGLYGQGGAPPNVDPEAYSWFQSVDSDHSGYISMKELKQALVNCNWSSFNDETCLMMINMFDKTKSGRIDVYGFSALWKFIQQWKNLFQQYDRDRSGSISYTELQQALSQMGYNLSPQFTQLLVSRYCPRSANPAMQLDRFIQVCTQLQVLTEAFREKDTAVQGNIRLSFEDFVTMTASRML
Sequence of UniProt Q15008 (Q15008 whole entry, looked up): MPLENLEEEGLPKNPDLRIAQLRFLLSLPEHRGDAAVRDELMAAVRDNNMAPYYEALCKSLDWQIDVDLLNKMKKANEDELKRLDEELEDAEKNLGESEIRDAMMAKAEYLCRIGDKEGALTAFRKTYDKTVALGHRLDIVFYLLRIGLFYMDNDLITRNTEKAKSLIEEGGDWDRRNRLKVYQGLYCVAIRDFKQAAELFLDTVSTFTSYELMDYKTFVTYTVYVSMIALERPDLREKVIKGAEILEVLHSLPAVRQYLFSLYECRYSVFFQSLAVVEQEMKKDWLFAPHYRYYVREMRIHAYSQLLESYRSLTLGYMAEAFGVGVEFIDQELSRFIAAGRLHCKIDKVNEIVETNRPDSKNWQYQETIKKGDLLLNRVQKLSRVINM
Sequence of UniProt Q9UG56 (Q9UG56 whole entry, looked up): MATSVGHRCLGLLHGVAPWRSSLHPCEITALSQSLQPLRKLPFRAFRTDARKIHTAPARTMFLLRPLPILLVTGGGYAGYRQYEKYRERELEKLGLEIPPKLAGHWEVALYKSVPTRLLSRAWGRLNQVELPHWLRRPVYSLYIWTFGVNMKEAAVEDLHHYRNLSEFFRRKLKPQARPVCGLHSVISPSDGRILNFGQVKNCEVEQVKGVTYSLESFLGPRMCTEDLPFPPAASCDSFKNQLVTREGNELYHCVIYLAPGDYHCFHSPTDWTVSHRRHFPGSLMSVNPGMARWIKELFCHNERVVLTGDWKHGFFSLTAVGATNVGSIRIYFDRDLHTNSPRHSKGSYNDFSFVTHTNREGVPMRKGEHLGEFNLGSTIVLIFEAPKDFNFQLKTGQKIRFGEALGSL
Sequence of UniProt Q10713 (Q10713 whole entry, looked up): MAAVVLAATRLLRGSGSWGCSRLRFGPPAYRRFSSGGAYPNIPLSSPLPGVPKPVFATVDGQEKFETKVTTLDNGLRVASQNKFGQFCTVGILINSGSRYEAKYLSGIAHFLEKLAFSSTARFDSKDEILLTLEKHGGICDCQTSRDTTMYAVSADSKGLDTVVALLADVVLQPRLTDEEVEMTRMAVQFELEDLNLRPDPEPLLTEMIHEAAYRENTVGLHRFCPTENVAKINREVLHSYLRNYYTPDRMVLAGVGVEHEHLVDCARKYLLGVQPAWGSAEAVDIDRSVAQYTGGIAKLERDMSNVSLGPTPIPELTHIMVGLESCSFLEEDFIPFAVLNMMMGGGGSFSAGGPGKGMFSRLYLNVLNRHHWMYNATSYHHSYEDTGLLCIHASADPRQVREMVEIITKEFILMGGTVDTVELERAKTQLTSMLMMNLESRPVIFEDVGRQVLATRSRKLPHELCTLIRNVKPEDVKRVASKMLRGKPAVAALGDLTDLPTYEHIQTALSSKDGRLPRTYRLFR
Sequence of UniProt O43242 (O43242 whole entry, looked up): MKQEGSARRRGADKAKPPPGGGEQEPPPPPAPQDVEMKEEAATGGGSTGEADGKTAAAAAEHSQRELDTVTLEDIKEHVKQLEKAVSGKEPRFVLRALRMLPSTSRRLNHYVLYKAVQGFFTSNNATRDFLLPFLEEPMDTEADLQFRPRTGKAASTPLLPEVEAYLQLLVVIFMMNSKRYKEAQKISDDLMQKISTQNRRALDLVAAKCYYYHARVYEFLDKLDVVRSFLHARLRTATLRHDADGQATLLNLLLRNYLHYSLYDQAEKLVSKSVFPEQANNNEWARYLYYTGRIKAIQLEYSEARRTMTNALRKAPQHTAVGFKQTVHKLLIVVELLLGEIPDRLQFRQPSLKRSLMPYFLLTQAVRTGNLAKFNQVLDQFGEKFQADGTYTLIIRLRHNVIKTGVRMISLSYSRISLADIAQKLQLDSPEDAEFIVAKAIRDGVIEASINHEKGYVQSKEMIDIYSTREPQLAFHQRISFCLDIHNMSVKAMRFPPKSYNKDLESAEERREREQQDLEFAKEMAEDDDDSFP
Sequence of UniProt O60256 (O60256 whole entry, looked up): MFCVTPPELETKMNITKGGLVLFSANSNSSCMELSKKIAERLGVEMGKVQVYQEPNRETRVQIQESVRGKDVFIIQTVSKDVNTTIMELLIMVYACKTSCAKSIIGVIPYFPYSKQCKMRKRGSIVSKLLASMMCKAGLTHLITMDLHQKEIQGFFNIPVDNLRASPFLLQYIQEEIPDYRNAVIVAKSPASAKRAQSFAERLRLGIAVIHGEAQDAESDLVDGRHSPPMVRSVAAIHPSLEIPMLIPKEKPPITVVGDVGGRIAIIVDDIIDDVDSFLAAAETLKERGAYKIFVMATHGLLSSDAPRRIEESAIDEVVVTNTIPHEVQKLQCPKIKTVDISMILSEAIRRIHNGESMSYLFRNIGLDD

Target	log2 fold change (saracatinib)	log2 fold change (sotrastaurin)	log2 fold change (alvocidib)	log2 fold change (Tubastatin A)	log2 fold change [1]	log2 fold change (defactinib)	log2 fold change (rucaparib)	log2 fold change [2]	log2 fold change (encorafenib)	log2 fold change [3]	log2 fold change [4]	log2 fold change (filanesib)	log2 fold change (zotarolimus)	log2 fold change (idasanutlin)	log2 fold change (alisertib)	log2 fold change [5]	log2 fold change (gefitinib)	log2 fold change [6]	log2 fold change (lapatinib)	log2 fold change (pictilisib)
PRPF40A (UniProt O75400)	-0.026	-0.099	-0.171	0.103	-0.197	-0.219	0.029	-0.03	0.026	-0.024	0.082	0.135	0.029	0.058	0.024	-0.091	0.042	-0.045	0.018	-0.027
PARG (UniProt Q86W56)	0.003	-0.102	-0.19	0.051	-0.113	-0.068	0.044	0.115	0.034	-0.025	0.065	-0.057	0.048	-0.093	-0.114	0.013	0.023	0.094	0.013	-0.023
PDS5B (UniProt Q9NTI5)	-0.134	0.039	-0.097	0.14	-0.169	-0.101	-0.088	0.014	0	0.032	0.065	0.104	0.037	-0.07	-0.05	-0.188	0.123	0.078	-0.206	0.066
PSPC1 (UniProt Q8WXF1)	0.007	-0.062	-0.068	0.041	-0.036	-0.342 (active)	0.002	-0.011	0.03	-0.028	0.008	0.048	0.026	0.03	-0.084	-0.146	0.061	-0.042	0.152	-0.081
PMPCA (UniProt Q10713)	-0.026	-0.007	-0.101	-0.007	0.007	-0.086	-0.022	0.052	-0.027	-0.022	-0.041	0.013	0.035	-0.1	-0.089	-0.02	0.043	0.009	-0.023	0.018
PRPF3 (UniProt O43395)	-0.023	-0.114	0.24	0.07	-0.021	-0.239	-0.041	-0.001	0.171	-0.025	0.18	-0.038	-0.048	-0.029	0.031	-0.07	0.06	0.072	-0.02	-0.022
PARP1 (UniProt P09874)	-0.025	-0.104	-0.004	0.037	0.094	-0.089	1.05 (active)	0.038	0.079	-0.04	0.091	-0.043	0.048	-0.047	0.039	0.147	0.062	-0.062	-0.082	0.008
PRPSAP2 (UniProt O60256)	0.011	0.084	0.003	-0.018	-0.017	0.01	-0.014	0.03	-0.004	-0.012	-0.168	0.084	0.029	0.012	-0.078	0.011	-0.022	0.025	-0.011	-0.233 (active)
PRKACA (UniProt P17612)	0.002	-0.117	-0.012	0.054	-0.104	-0.015	0.061	0.077	0.01	0.072	0.05	-0.076	-0.034	0.006	-0.078	0.088	-0.004	0.028	0.025	0.068
PEF1 (UniProt Q9UBV8)	0	0.053	-0.006	-0.004	0.049	-0.01	-0.019	-0.014	-0.025	-0.003	-0.009	-0.038	0.041	-0.009	-0.008	-0.089	-0.011	0.058	0.032	-0.076
POLR2A (UniProt P24928)	-0.012	0.034	0.329 (active)	-0.012	-0.035	0.241	0.126	0.025	0.027	-0.07	-0.005	-0.021	-0.026	-0.054	0.001	0.258 (active)	0.015	0.042	0	0.05
PSMD6 (UniProt Q15008)	-0.044	-0.035	0.056	0.025	0.013	0.046	0.051	0.062	0.056	-0.021	-0.02	0.042	0.017	-0.013	-0.091	-0.062	-0.021	-0.045	0.102	-0.036
PCLAF (UniProt Q15004)	0.057	0.057	0.138	0.08	-0.094	0.076	-0.094	-0.161	-0.046	0.093	-0.115	0.158	-0.172	0.066	-0.035	-0.018	-0.057	-0.162	0.033	-0.015
PDE12 (UniProt Q6L8Q7)	0.014	0.018	-0.098	0.01	0.028	-0.04	-0.005	0.023	-0.019	0.007	0.359 (active)	-0.052	0.044	-0.052	-0.051	0.014	-0.01	-0.003	-0.007	0.074
PISD (UniProt Q9UG56)	-0.095	0.061	0	0.019	0.026	-0.054	0.06	0.252 (active)	0.063	0.028	-0.018	-0.012	0.015	-0.074	-0.024	0.148	0.008	0.012	-0.009	0.036
PSMD3 (UniProt O43242)	-0.06	-0.015	0.022	0.016	0.007	0.083	0.037	0.051	0.031	0.003	-0.058	0.061	0.021	0.003	-0.075	-0.089	-0.035	-0.011	0.061	-0.023
